Source: PubChem
ATXN viability = viability counter-screen for ATXN expression inhibitors; 0.49% of 400,000 active; AID 651635; S2 cells (HEK-293 line with an ATXN2-luciferase reporter) viability, CellTiter-Fluor protease fluorescence, 24 h; Potency, µM (titrated, usually from 56.7 µM), hits mostly cytotoxic; note: nearly all actives have a fitted effect of over 40% in size
ATXN2 expr inh = inhibitors of ATXN2 expression | HEK-293 ATXN2-luciferase reporter, luminescence, 24 h | Potency, µM (highest dose often 57 µM), without a hit: at the top dose activity change, negative = inhibition, actives largely listed as inhibitors | 0.72% of 360,000 active; note: % is set by controls: 0 for no effect and ±100 for the full control effect; nearly all actives have a fitted effect of over 55% in size
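ATXN2-luciferase reporter cells (luciferase flanked by upstream and downstream ATXN2 gene portions) were treated 24 h at 37 °C with compounds at up to 57 uM. SteadyGlo luminescence gave expression; GF-AFC fluorescence gave viability.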
TGFb inhibitor = blocks TGF-b signaling; HepG2 CAGA-GFP TGF-b/SMAD3 reporter, GFP fluorescence, 18 h; TGF-beta stimulated, 500 pg/mL final; Potency, µM (top dose mostly 46.1 µM), for inactives: at the top dose activity, negative = inhibition, usual class: inhibitors; 1.2% of 410,000 active; AID 588855; note: % is set by controls: 0 for no effect and ±100 for the full control effect; nearly all actives have a fitted effect of over 65% in size
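TGF-beta reporter screen: HEPG2 CAGA-GFP, 1% FBS, 500 pg/mL TGF-beta final, 18 h; per-cell GFP summed per well; curves fitted and categorized by class.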
RORgamma inh = blocks mouse ROR gamma transcriptional activity; P51450; Drosophila S2 Gal4-RORgamma UAS-luciferase reporter, 20 h; Potency, µM (titrated, usually from 53.6 µM), for the others: at the top dose activity change, negative = inhibition, usual class: inhibitors; 5.4% of 310,000 active; note: % is set by controls: 0 for no effect and ±100 for the full control effect; nearly all actives have a fitted effect of over 60% in size
Target sequence (P51450 whole entry, looked up, the tested form may be a part): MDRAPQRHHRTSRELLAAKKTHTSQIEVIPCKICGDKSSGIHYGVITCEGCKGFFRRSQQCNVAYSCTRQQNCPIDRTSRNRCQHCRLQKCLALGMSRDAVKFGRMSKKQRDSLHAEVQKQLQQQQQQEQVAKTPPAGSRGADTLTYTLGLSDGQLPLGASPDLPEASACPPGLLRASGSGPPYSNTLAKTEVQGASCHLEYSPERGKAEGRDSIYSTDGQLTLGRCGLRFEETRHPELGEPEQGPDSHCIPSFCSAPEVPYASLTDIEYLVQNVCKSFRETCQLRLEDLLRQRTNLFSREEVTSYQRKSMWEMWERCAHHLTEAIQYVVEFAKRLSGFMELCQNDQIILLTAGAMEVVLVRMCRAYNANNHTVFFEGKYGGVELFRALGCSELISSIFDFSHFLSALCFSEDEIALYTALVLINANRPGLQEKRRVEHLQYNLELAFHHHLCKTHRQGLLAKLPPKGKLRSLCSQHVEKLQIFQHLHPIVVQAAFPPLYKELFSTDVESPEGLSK
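Stably transfected Drosophila Schneider cells are the test system, with ROR gamma fused to Gal4 and luciferase under UAS control; luminescence is read after 20 hr of 700 uM copper sulfate induction at ambient temperature.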
VP16 counter = counter-screen for ROR gamma inhibitors: Gal4-VP16 reporter; Drosophila S2 Gal4-VP16 UAS-luciferase, luminescence, 20 h; Potency, µM (highest dose often 53.6 µM), for inactives: at the top dose activity, negative = inhibition, most hits filed as inhibitors; 3.5% of 310,000 active; AID 2546;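 note: Gal4-VP16 expression switched on by copper sulfate through the metallothionein promoter; % is set by controls: 0 for no effect and ±100 for the full control effect; nearly all actives have a fitted effect of over 50% in size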
HepG2 viability = kills HepG2 cells in TGF-b inhibitor counter-screen. HepG2 CAGA-GFP viability, ATP luminescence, 18 h. Potency, µM (titrated, usually from 46.1 µM), inactives show at the highest dose activity change, negative = cytotoxicity, most hits filed as cytotoxic. 0.76% of 410,000 active
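HepG2 CAGA-GFP cells (1000/well, DMEM with 1% FBS) received compound, then TGF-beta at 500 pg/mL final, and were incubated 18 hours at 37 degrees C. Viability was read by CellTiter-Glo luminescence. Media-only wells were set as complete cell-killing and DMSO as no toxicity.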
Numbers without * were called inactive; i = inactive; ? = inconclusive; · = no result shown; [ ] = another dose, or the depositor's remark. Only some compounds are listed: those with a hit (about 6.1% of all), similar ones and a draw of the others. Calls come from the whole dose curve; as a rule, active = well fitted curve in the direction sought with a large enough effect; inconclusive = small, poorly fitted or top-dose-only effect, or another doubt; inactive = no such curve, though single readings can be large; an effect the other way counts as inactive or inconclusive. Potency is the fitted concentration of half-maximal effect.

SMILES	ATXN viability	ATXN2 expr inh	TGFb inhibitor	RORgamma inh	VP16 counter	HepG2 viability
O=C(COC(=O)Cn1cnc2ccccc21)Nc1cc(S(=O)(=O)N2CCOCC2)ccc1Cl	i	7%	-5%	54%	0%	-1%
CC(C)OCCCn1c(=S)[nH]c2ncccc2c1=O	i	-3%	-7%	8.9µM*	?	-1%
COC(=O)c1ccccc1C(=O)NCC1Cc2cc(-c3nc(C)cnc3C)ccc2O1 (centres undefined)	i	·	·	·	·	·
COc1ccc(-c2cc(C(=O)Nc3cc(C(F)(F)F)ccc3Cl)no2)cc1	i	-2%	2%	·	·	-40%
COCCn1c(C)cc(C(=O)CSc2cc(C)c3ccc(OC)cc3n2)c1C	i	45%	?	6.3µM*	2.2µM*	-2%
O=C1CCN(CCc2ccccc2)CCN1[C@H](COc1ccccc1)c1ccccc1	?	-19%	10µM*	10%	-3%	-27%
CC(=O)Nc1ccc(-c2cc(-c3ccccc3)nc(-c3ccccc3)n2)cc1	?	?	-1%	24%	-11%	0%
O=C(COc1ccc([N+](=O)[O-])cc1)NNC(=S)NC(=O)c1ccc(Br)cc1	i	-21%	-18%	3.2µM*	?	-24%
COc1cc(NC(=O)CSc2ccc(-c3sc(C)nc3C)nn2)cc(OC)c1	·	·	?	·	·	-25%
Cc1ccc(C(C)C)c(OCc2ccc(C(=O)N/N=C/c3ccc(O)c(O)c3)cc2)c1	i	?	?	?	35µM*	-74%
CCCCOc1ccc2c(c1)C(=O)c1cc(O)ccc1-2	i	19%	?	8.9µM*	?	-27%
Cc1ccc2nc(-c3ccc(NC(=S)NC(=O)C(C)C)cc3)sc2c1	i	70%	-2%	1.1µM*	2.8µM*	0%
COC(=O)c1ccc(CN2CCC3(CCC(CNC(=O)c4ccccc4)O3)CC2)cc1 (centres undefined)	i	·	·	·	·	·
CCOC(=O)c1cc(S(=O)(=O)N2CCN(c3ccccc3F)CC2)[nH]n1	i	-1%	-13%	·	·	-30%
COc1ccc2c(C)c(CCC(=O)NCc3ccccc3OC)c(=O)oc2c1	i	1%	23%	·	·	-2%
COc1ccccc1CNC(=O)c1c(N)n(CCCN2CCOCC2)c2nc3ccccc3nc12	i	?	?	-20%	?	-110%
Cc1cccc(-n2nc([N+](=O)[O-])c(=NC3CCN(Cc4ccccc4)CC3)n2O)c1	i	·	?	-35%	10%	16µM*
Ic1ccc(Nc2nc(NCCN3CCOCC3)nc(N3CCCC3)n2)cc1	·	·	?	·	·	-29%
CCOCCCN(Cc1cc2cc(C)cc(C)c2[nH]c1=O)C(=O)N(CC)CC	?	1%	-11%	-30%	16%[0.365 µM]	-15%
COc1ccc(N2CSC3=C(C#N)C(c4cccc(OC)c4OC)CC(=O)N3C2)cc1 (centres undefined)	i	2%	7%	-45%	1%	-16%
O=C(Nc1cccc([N+](=O)[O-])c1)c1ccc2ccccc2c1O	i	-38%	?	-31%	2.8µM*	-31%
Cc1ccc(C(=O)NNC(=O)CCCN2C(=O)/C(=C/c3ccccc3Cl)SC2=S)cc1	i	?	1%	2.8µM*	3.2µM*	-2%
C=C(C)CNC(=S)Nc1nc2c(cc1C(=O)OCC)CCCC2	i	54%	3%	5µM*	10µM*	-1%
COC(=O)[C@@H]1CCCN1C(=O)c1c(OC)cc(=O)n2c1CCN(Cc1ccc3nsnc3c1)CC2	i	·	·	·	·	·
